The source of these data is ChEMBL document CHEMBL4513146, “CO-ADD screening of Karazin Kharkiv National University (Ukraine) compounds”.

Results with a measured potency or affinity are listed apart.

As usually defined, the Inhibition is the relative decrease from the control value, in per cent.

Assay [1] concerns Staphylococcus aureus. The following applies: Concentration 32 ug.mL-1;; ASSAY_TEST Inhibition of Bacterial Growth; detection method Absorption (OD600); MEDIA CAMHB; plate type 384well; NBS; CORNING #3640; time 18 hr.
Assay [2] has as its system Escherichia coli. The following applies: Concentration 32 ug.mL-1;; ASSAY_TEST Inhibition of Bacterial Growth; detection method Absorption (OD600); MEDIA CAMHB; plate type 384well; NBS; CORNING #3640; time 18 hr.

For `O=C(Cn1nc2ccc(SCc3ccc(Cl)cc3)nn2c1=O)NC1CCCCC1`, the Inhibition in assay [1] was 0.02%; in assay [2], -9.74%.

On to `Cc1cc2nn(CC(=O)Nc3ccc(F)c(F)c3)c(=O)n2c(Nc2ccc(C)c(F)c2)n1`, for which the Inhibition in assay [1] is 7.73%; in assay [2], -3.04%.

Regarding `Cc1ccc(-c2ccc3nn(Cc4cccc(F)c4)c(=O)n3n2)cc1C`, the values for the Inhibition in assay [1] and in assay [2] were 7.67% and 1.83%, respectively.

Take `O=C(CCc1nnc2c3cc(-c4ccc(F)cc4)nn3ccn12)N1CCC(Cc2ccccc2)CC1`: the Inhibition in assay [1] was 6.97%; in assay [2], -0.02%.

Turning to `COc1cc(NC(=O)Cn2nc3c(Sc4cccc(F)c4)nccn3c2=O)cc(OC)c1`, the figures for the Inhibition in assay [1] and in assay [2] were 9.3% and -0.8%, respectively.

`Cc1ccc(NC(=O)CSc2nnc3n(CC4CCCO4)c(=O)c4sccc4n23)cc1F` (centres undefined): the results for the Inhibition in assay [1] and in assay [2] were 4.36% and -6.16%, respectively.

On to `O=C(Cn1nc2c(SC3CCCCC3)nccn2c1=O)Nc1cccc(Cl)c1`, for which the Inhibition in assay [1] is -15.22%; in assay [2], -17.9%.

As for `Cc1cc(C)c(NC(=O)Cn2nc3ccc(SCc4ccc(Cl)cc4)nn3c2=O)c(C)c1`, the Inhibition in assay [1] was -5.02%; in assay [2], -8.63%.

Take `Cc1ccc(NC(=O)CSc2nnc3c(=O)n(-c4ccccc4)ccn23)c(C)c1`: the Inhibition in assay [1] is reported as 7.2%; in assay [2], -16.98%.

On to `COc1cccc(NC(=O)Cn2c(=O)c3nnc(C(C)C)n3c3ccccc32)c1`, for which the Inhibition in assay [1] is on record as 22.3%; in assay [2], 0.77%.

Regarding `COc1cccc(-n2ccn3c(SCc4cccc(C(F)(F)F)c4)nnc3c2=O)c1`, the Inhibition in assay [1] is 7.34%; in assay [2], -9.08%.

As to `Cn1c(=O)c2ccc(C(=O)NC3CCCCC3)cc2n2c(=O)n(Cc3cccc(C(F)(F)F)c3)nc12`, the values for the Inhibition in assay [1] and in assay [2] were 12.74% and -0.17%, respectively.

With `O=c1c2nn(Cc3ccccc3F)c(=O)n2ccn1-c1ccccc1`, the Inhibition was 4.1% in assay [1] and -4.13% in assay [2].

For the compound `Cc1cc(C)c(C(=O)CSc2nnc3c(=O)n(-c4ccc(F)cc4)ccn23)cc1C`, the Inhibition is listed as 6.25% in assay [1] and -5.27% in assay [2].

As for `O=C(Cn1nc2c(N3CCOCC3)nccn2c1=O)Nc1ccc(Br)cc1F`, the Inhibition in assay [1] is 13.39%; in assay [2], 2.9%.

On to `COc1ccc(N(Cc2cccc(F)c2)S(=O)(=O)c2ccc3nncn3c2)cc1`, for which the Inhibition is listed as -9.11% in assay [1] and 1.35% in assay [2].

Take `O=C(Cn1nc2c(Oc3ccccc3)nc3ccccc3n2c1=O)Nc1ccc2c(c1)OCO2`: the Inhibition is 13.59% in assay [1] and 2.6% in assay [2].

Regarding `Cc1ccc(CNC(=O)Cn2nc3c(Sc4cccc(F)c4)nccn3c2=O)cc1`, the Inhibition in assay [1] is -7.34%; in assay [2], -12.92%.

On to `CC1CCCN(c2nccn3c(=O)n(CC(=O)Nc4ccc(Br)cc4F)nc23)C1` (centres undefined), for which the values for the Inhibition in assay [1] and in assay [2] were 12.44% and 0.2%, respectively.

Turning to `COc1ccc(N(Cc2ccccc2F)S(=O)(=O)c2ccc3nnc(C)n3c2)cc1`, the Inhibition in assay [1] is recorded as 8.97%; in assay [2] it was -7.31%.

In the case of `COc1ccc(N(Cc2cc(F)cc(F)c2)S(=O)(=O)c2ccc3nnc(C)n3c2)cc1`, the Inhibition in assay [1] is listed as 12.66%; in assay [2] it was -2.53%.

As to `O=C(CCc1nnc2ccc(-c3ccc(Cl)cc3)nn12)NCc1ccc(F)cc1Cl`, the Inhibition is reported as 11.56% in assay [1] and -1.56% in assay [2].

Take `O=c1c2sccc2n2c(=O)n(Cc3ccccc3Cl)nc2n1CCc1ccccc1`: the results for the Inhibition in assay [1] and in assay [2] were 10.44% and 0.77%, respectively.

Consider `COc1ccc(NC(=O)c2ccc3nn(CC(=O)Nc4ccc5c(c4)OCCO5)c(=O)n3c2)cc1`, for which the Inhibition in assay [1] is 0.27%; in assay [2], -8.29%.

In the case of `O=c1c2nnc(SCc3ccccc3Cl)n2ccn1-c1ccc(F)c(F)c1`, the Inhibition in assay [1] is given as 11.5%; in assay [2] it was -3.79%.

As to `CC(C)Cc1ccc(S(=O)(=O)Nc2ccc3nncn3n2)cc1`, the Inhibition came to 13.61% in assay [1] and 2.12% in assay [2].

With `CCCNC(=O)CSc1nnc2c(=O)n(-c3ccc(F)cc3)ccn12`, the Inhibition was -5.35% in assay [1] and -1% in assay [2].

Regarding `CCCn1c(=O)c2sccc2n2c(CCC(=O)NC(C)C34CC5CC(CC(C5)C3)C4)nnc12` (centres undefined), the Inhibition is listed as -5.57% in assay [1] and -7.36% in assay [2].

Take `COC(=O)c1ccc(NC(=O)CSc2nnc3ccc(C(=O)Nc4cccc(F)c4)cn23)cc1`: the Inhibition in assay [1] is on record as 19.46%; in assay [2], -0.45%.

As for `COc1cc(NC(=O)CSc2nnc3c(=O)n(-c4ccccc4)ccn23)cc(OC)c1`, the values for the Inhibition in assay [1] and in assay [2] were 14.02% and 0.85%, respectively.

For the compound `COc1cccc(-n2ccn3c(SCc4ccc(F)cc4)nnc3c2=O)c1`, the Inhibition is on record as 5.89% in assay [1] and -10.24% in assay [2].

As to `COc1cccc(Oc2nccn3c(=O)n(CC(=O)Nc4cccc(Br)c4)nc23)c1`, the Inhibition in assay [1] is given as 9.05%; in assay [2] it was -6.35%.

Regarding `CCC(Sc1nnc2c(=O)n(-c3ccc(C)c(C)c3)ccn12)C(=O)Nc1cc(OC)ccc1OC` (centres undefined), the Inhibition is given as -17.77% in assay [1] and -11.35% in assay [2].

For the compound `COC(=O)c1ccc(NC(=O)Cn2nc3nc(N4CCCCCC4)ccn3c2=O)cc1`, the Inhibition was 7.17% in assay [1] and -2.48% in assay [2].

Turning to `CCc1ccccc1NC(=O)Cn1nc2cc(C)nc(Nc3ccc(F)c(C)c3)n2c1=O`, the Inhibition in assay [1] was -15.94%; in assay [2], -1.7%.

Take `O=C(CCc1nnc2c(N3CCCCC3)nc3ccccc3n12)NCc1ccc(Cl)cc1`: the Inhibition is listed as 12.63% in assay [1] and 0.78% in assay [2].

For the compound `Cc1ccccc1NC(=O)Cn1nc2ccc(SC3CCCCC3)nn2c1=O`, the Inhibition in assay [1] is 2.21%; in assay [2] it was -7.39%.

`O=C(Cn1nc2n(CCc3ccccc3)c(=O)c3ccccc3n2c1=O)Nc1ccc2c(c1)OCO2`: the Inhibition is -2.08% in assay [1] and -8.34% in assay [2].

In the case of `COc1ccc(CCn2c(=O)c3sccc3n3c(=O)n(Cc4ccc(F)cc4)nc23)cc1OC`, the Inhibition in assay [1] is reported as 2.92%; in assay [2] it was -0.5%.

`CCOc1ccc(-n2ccn3c(SCC(=O)Nc4ccc(C)cc4)nnc3c2=O)cc1`: the Inhibition in assay [1] was 15.66%; in assay [2], 2.17%.

On to `O=C(Cn1nc2c(SCc3ccccc3)nccn2c1=O)NC1CCCCC1`, for which the Inhibition in assay [1] is on record as 7.46%; in assay [2], -4.24%.

For the compound `CCCCn1c(=O)c2sccc2n2c(=O)n(CC(=O)NC(C)C)nc12`, the Inhibition is on record as 6.34% in assay [1] and -3.44% in assay [2].

As to `CC(C)c1ccc(NC(=O)CSc2nc3ccccc3n3cnnc23)cc1`, the figures for the Inhibition in assay [1] and in assay [2] were 8.55% and -4.05%, respectively.

Consider `Cc1nnc2ccc(S(=O)(=O)N(Cc3cccc(F)c3)c3cccc(F)c3)cn12`, for which the Inhibition in assay [1] is -4.62%; in assay [2], -13.2%.

Take `CCOc1ccc(-n2ccn3c(SCc4cccc(C(F)(F)F)c4)nnc3c2=O)cc1`: the Inhibition in assay [1] was determined as 18.58%; in assay [2], 1.02%.

With `Cc1ccc(Sc2nccn3c(=O)n(CC(=O)N4CCN(c5ccc(F)cc5)CC4)nc23)c(C)c1`, the Inhibition in assay [1] is given as -13.09%; in assay [2] it was -20.44%.

`COc1ccccc1-n1ccn2c(=O)n(Cc3ccc(F)cc3Cl)nc2c1=O`: the Inhibition in assay [1] was 9.6%; in assay [2], -2.36%.

Turning to `COc1ccc(CNC(=O)Cn2nc3c(Oc4ccccc4C)nccn3c2=O)cc1`, the Inhibition in assay [1] is 1.68%; in assay [2], -7.69%.

Take `COc1ccc(NC(=O)Cn2nc3c4cc(-c5ccc(C)cc5)nn4ccn3c2=O)cc1`: the Inhibition is -5.75% in assay [1] and -1.43% in assay [2].

Take `O=C(CSc1nnc2ccc(C(=O)Nc3cccc(F)c3)cn12)Nc1ccc(F)c(F)c1`: the Inhibition worked out at 8.43% in assay [1] and 1.09% in assay [2].

`Cc1oc(-c2cccc(Cl)c2)nc1CSc1nc2ccccc2n2c(C)nnc12`: the Inhibition in assay [1] was 0.94%; in assay [2], 1.96%.

Consider `Cc1c(Cl)cccc1-n1ccn2c(=O)n(Cc3c(F)cccc3Cl)nc2c1=O`, for which the Inhibition in assay [1] is -0.05%; in assay [2], -8.85%.

Regarding `O=C(Cn1nc2n(Cc3ccc(F)cc3)c(=O)c3ccccc3n2c1=O)Nc1ccc2c(c1)OCO2`, the values for the Inhibition in assay [1] and in assay [2] were 15.06% and -3.01%, respectively.

Consider `CSc1cccc(NC(=O)Cn2nc3c(Sc4ccc(C)cc4C)nccn3c2=O)c1`, for which the values for the Inhibition in assay [1] and in assay [2] were -13.41% and -16.34%, respectively.

Regarding `COc1ccc(-c2cc3c4nn(CC(=O)Nc5ccccc5)c(=O)n4ccn3n2)cc1`, the Inhibition in assay [1] was 3.97%; in assay [2] it was 7.52%.

Regarding `O=C1CCCN1c1ccc(Cn2nc3ccc(-c4ccccc4)nn3c2=O)cc1`, the values for the Inhibition in assay [1] and in assay [2] were -3.3% and -6.97%, respectively.

As for `Cc1cc(C)cc(N(Cc2c(F)cccc2Cl)S(=O)(=O)c2cccn3cnnc23)c1`, the Inhibition in assay [1] was 4.69%; in assay [2] it was -4.41%.

Consider `N#Cc1cccc(NC(=O)Cn2nc3c(Oc4ccccc4)nccn3c2=O)c1`, for which the Inhibition in assay [1] is reported as 10.16%; in assay [2] it was -2.65%.

`CN(C(=O)Cn1nc2n(Cc3ccco3)c(=O)c3sccc3n2c1=O)c1ccccc1`: the values for the Inhibition in assay [1] and in assay [2] were 0.44% and -5.3%, respectively.

Regarding `Cc1ccc(-c2cc3c4nn(CC(=O)Nc5ccccc5Br)c(=O)n4ccn3n2)cc1C`, the Inhibition in assay [1] was 9.34%; in assay [2], -2.39%.

Take `O=C(Cn1nc2c(Oc3ccccc3)nccn2c1=O)Nc1ccc2c(c1)OCO2`: the Inhibition in assay [1] was 2.59%; in assay [2] it was -7.1%.

On to `CCc1cccc(NC(=O)CSc2nnc3c(=O)n(-c4cccc(OC)c4)ccn23)c1`, for which the Inhibition in assay [1] was 9.81%; in assay [2], -1.21%.

Turning to `COC(=O)c1ccc(NC(=O)Cn2nc3c4cc(-c5ccc(OC)cc5)nn4ccn3c2=O)cc1`, the Inhibition worked out at 11.91% in assay [1] and 3.86% in assay [2].

As for `COc1ccc(-n2ccn3c(-c4ccc([N+](=O)[O-])cc4)nnc3c2=O)cc1`, the Inhibition in assay [1] is on record as 12.69%; in assay [2], -0.05%.

Consider `CC(C)NC(=O)CSc1nnc2c(=O)n(-c3ccccc3)ccn12`, for which the Inhibition in assay [1] is -3.39%; in assay [2], 1.35%.

In the case of `COc1ccc(-c2cc3c4nn(CC(=O)Nc5cc(Cl)ccc5C)c(=O)n4ccn3n2)cc1`, the Inhibition in assay [1] turned out to be 5.04%; in assay [2] it was 1.53%.

For the compound `CCc1nnc2c(SCC(=O)Nc3ccc(C)cc3Cl)nc3ccccc3n12`, the results for the Inhibition in assay [1] and in assay [2] were 2.52% and 2.69%, respectively.

Consider `Cc1cc(C)cc(Nc2nc(C)cc3nn(CC(=O)NC4CCCCC4)c(=O)n23)c1`, for which the figures for the Inhibition in assay [1] and in assay [2] were 14.04% and -1.15%, respectively.

Take `Cc1nnc2c(SCC(=O)Nc3ccc(F)cc3F)nc3ccccc3n12`: the Inhibition in assay [1] was found to be 11.73%; in assay [2] it was 2.93%.

On to `COc1cccc(-n2ccn3c(SCc4ccccc4C)nnc3c2=O)c1`, for which the Inhibition in assay [1] is 11%; in assay [2] it was -3.45%.

`Cc1ccc(C)c(S(=O)(=O)Nc2ccc3nncn3n2)c1`: the figures for the Inhibition in assay [1] and in assay [2] were 15.24% and 1.21%, respectively.

As to `Cc1ccc(NC(=O)Cn2nc3ccc(SCc4ccc(Cl)cc4)nn3c2=O)cc1C`, the figures for the Inhibition in assay [1] and in assay [2] were 4.09% and -6.92%, respectively.
